# Source: PubChem BioAssay (EPA / NIEHS)
# Inconclusive results are not listed. Active and inactive are the calls of the source. How the source made its calls: active means hit-call score of the fitted dose curve at least 0.9, where 1 is the maximum; inconclusive means response in the unintended direction; inactive means score below 0.9.
# Target: human Neurotensin Receptor (NTS), NTSR1 (gene 4923) (UniProt P30989)
# Assay: NVS_GPCR_hNTS: NovaScreen (NVS) G Protein-Coupled Receptor Assay for human Neurotensin Receptor (NTS) (AID 2283279)
# Summary of the method: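 Compounds competed with a radiolabelled ligand for binding to CHO-derived human neurotensin receptor; bound signal counted after filtration, 1 h. Screened first at a single concentration of 25 uM in duplicate, then concentration series to 50 uM maximum for actives.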
# Chain of human Neurotensin Receptor (NTS), NTSR1 (gene 4923) (P30989 whole entry, looked up): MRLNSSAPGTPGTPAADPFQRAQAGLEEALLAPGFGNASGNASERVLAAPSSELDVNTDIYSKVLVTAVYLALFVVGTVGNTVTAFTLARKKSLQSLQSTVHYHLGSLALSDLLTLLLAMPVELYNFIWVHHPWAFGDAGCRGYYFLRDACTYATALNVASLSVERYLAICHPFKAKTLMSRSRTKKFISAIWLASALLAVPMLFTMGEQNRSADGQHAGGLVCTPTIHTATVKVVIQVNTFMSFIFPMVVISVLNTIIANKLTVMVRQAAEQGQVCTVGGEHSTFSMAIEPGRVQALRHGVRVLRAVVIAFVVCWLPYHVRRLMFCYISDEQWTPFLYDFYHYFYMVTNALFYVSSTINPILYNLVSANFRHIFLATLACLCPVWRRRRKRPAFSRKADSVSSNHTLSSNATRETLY
row,SMILES,AC50
1,CCCC(=O)OCCC(C)C,15 µM (active)
2,CCCCCCCCCCCC[N+](C)(C)C,11.7 µM (active)
